PubChem BioAssay AID1159580 (chemical genetic matrix, 2015)
In all, about 5,500 compounds went through this assay and about 2,000 (36%) were called active. Inconclusive results (about 18%) are left out. Rule as the data show it: active = normalized growth mostly below about 0.91 (no sharp cut-off); inconclusive = no clear call, values can overlap the other calls; inactive = mostly above about 0.92. This is one part of the list.

Assay: chemical genetic growth profiling, strain panel (AID 1159580);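 also: tested at 20 µM; growth read once vehicle control cultures reached saturation at 30 °C; 1 = growth at the plate median or of vehicle wells; lower values mean less growth of the strain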
Conditions: S. cerevisiae deletion strains, growth OD
[1] = locus YAL021C, strain ccr4, active compounds read low
[2] = locus YAL026C, strain drs2, active compounds read low
[3] = locus YAL030W, strain snc1, active compounds read low
[4] = locus YBL061C, strain skt5, active compounds read low
[5] = locus YBR009C, strain hhf1, active compounds read low
[6] = locus YBR023C, strain chs3, active compounds read low
[7] = locus YBR171W, strain sec66, active compounds read low
[8] = locus YBR231C, strain swc5, active compounds read low
[9] = locus YBR279W, strain paf1, active compounds read low
[10] = locus YCL011C, strain gbp2, active compounds read low
[11] = locus YCL016C, strain dcc1, active compounds read low
[12] = locus YCL061C, strain MRC1, active compounds read low
[13] = locus YCL069W, strain vba3, active compounds read low
[14] = locus YCR088W, strain abp1, active compounds read low
[15] = locus YDL005C, strain med2, active compounds read low
[16] = locus YDL040C, strain nat1, active compounds read low
[17] = locus YDR001C, strain nth1, active compounds read low
[18] = locus YDR069C, strain doa4, active compounds read low
[19] = locus YDR137W, strain rgp1, active compounds read low
[20] = locus YDR159W, strain sac3, active compounds read low
[21] = locus YDR297W, strain sur2, active compounds read low
[22] = locus YDR334W, strain swr1, active compounds read low
[23] = locus YDR335W, strain msn5, active compounds read low
[24] = locus YDR392W, strain spt3, active compounds read low
[25] = locus YEL003W, strain gim4, active compounds read low
[26] = locus YEL037C, strain rad23, active compounds read low
[27] = locus YEL061C, strain CIN8 (second series), active compounds read low
[28] = locus YER015W, strain faa2, active compounds read low
[29] = locus YER016W, strain bim1, active compounds read low
[30] = locus YER111C, strain swi4, active compounds read low
[31] = locus YER155C, strain BEM2 (second series), active compounds read low
[32] = locus YFR010W, strain ubp6, active compounds read low
[33] = locus YGL167C, strain pmr1, active compounds read low
[34] = locus YGL173C, strain kem1, active compounds read low
[35] = locus YGL227W, strain vid30, active compounds read low
[36] = locus YGL240W, strain doc1, active compounds read low
[37] = locus YGL253W, strain hxk2, active compounds read low
[38] = locus YHR013C, strain ard1, active compounds read low
[39] = locus YHR027C, strain rpn1, active compounds read low
[40] = locus YHR142W, strain chs7, active compounds read low
[41] = locus YJL092W, strain hpr5, active compounds read low
[42] = locus YJL095W, strain BCK1 (second series), active compounds read low
[43] = locus YJL115W, strain asf1, active compounds read low
[44] = locus YJL129C, strain trk1, active compounds read low
[45] = locus YJL154C, strain vps35, active compounds read low
[46] = locus YJL164C, strain tpk1, active compounds read low
[47] = locus YJL166W, strain qcr8, active compounds read low
[48] = locus YJL187C, strain SWE1, active compounds read low
[49] = locus YKL160W, strain elf1, active compounds read low
[50] = locus YKR026C, strain gcn3, active compounds read low
[51] = locus YKR091W, strain srl3, active compounds read low
[52] = locus YLL001W, strain dnm1, active compounds read low
[53] = locus YLL026W, active compounds read low
[54] = locus YLL041C, strain sdh2, active compounds read low
[55] = locus YLR027C, strain aat2, active compounds read low
[56] = locus YLR221C, strain rsa3, active compounds read low
[57] = locus YLR258W, strain gsy2, active compounds read low
[58] = locus YLR262C, strain YPT6 (second series), active compounds read low
[59] = locus YLR320W, strain mms22, active compounds read low
[60] = locus YLR342W, strain FKS1, active compounds read low
[61] = locus YLR357W, strain rsc2, active compounds read low
[62] = locus YLR370C, strain arc18, active compounds read low
[63] = locus YLR384C, strain iki3, active compounds read low
[64] = locus YML120C, strain ndi1, active compounds read low
[65] = locus YMR058W, strain fet3, active compounds read low
[66] = locus YMR125W, strain sto1, active compounds read low
[67] = locus YMR129W, active compounds read low
[68] = locus YMR205C, strain PFK2, active compounds read low
[69] = locus YMR231W, strain pep5, active compounds read low
[70] = locus YNL071W, strain lat1, active compounds read low
[71] = locus YNL209W, strain ssb2, active compounds read low
[72] = locus YNL248C, strain rpa49, active compounds read low
[73] = locus YNL322C, strain KRE1 (second series), active compounds read low
[74] = locus YNR049C, strain mso1, active compounds read low
[75] = locus YOR001W, strain rrp6, active compounds read low
[76] = locus YOR070C, strain gyp1, active compounds read low
[77] = locus YOR080W, strain dia2, active compounds read low
[78] = locus YOR083W, strain WHI5, active compounds read low
[79] = locus YOR106W, strain vam3, active compounds read low
[80] = locus YOR265W, strain rbl2, active compounds read low
[81] = locus YOR270C, strain vph1, active compounds read low
[82] = locus YOR290C, strain snf2, active compounds read low
[83] = locus YPL051W, strain arl3, active compounds read low
[84] = locus YPL078C, strain atp4, active compounds read low
[85] = locus YPL106C, strain sse1, active compounds read low
[86] = locus YPL240C, strain hsp82, active compounds read low

Measured: normalized growth

C[C@]12C=CC(=O)C=C1CCC1C2[C@@H](O)C[C@@]2(C)C1CC[C@]2(O)C(=O)COP(=O)(O)O (some centres not stated)
inactive: [1] 1.01 | [2] 1 | [3] 1 | [4] 0.995 | [5] 1 | [6] 0.998 | [7] 0.995 | [8] 1.01 | [9] 1.01 | [10] 1 | [11] 0.995 | [12] 0.995 | [13] 1.01 | [14] 1.01 | [15] 1 | [16] 0.997 | [17] 1 | [18] 0.998 | [19] 1.02 | [20] 0.98 | locus YDR195W, strain ref2 0.954 | [21] 1 | [22] 1.01 | [23] 0.998 | [24] 0.96 | [25] 1.01 | [26] 1.04 | [27] 0.999 | [28] 0.999 | [29] 0.99 | [30] 0.998 | [31] 1.01 | [32] 1.01 | [33] 1 | [34] 1 | [35] 0.996 | [36] 0.996 | [37] 0.995 | [38] 1 | [39] 1 | locus YHR030C, strain SLT2, active compounds read low 1.04 | locus YHR079C, strain IRE1, active compounds read low 1.02 | [40] 0.999 | [41] 0.993 | [42] 0.994 | locus YJL095W, strain BCK1, active compounds read low 0.977 | [43] 0.995 | [44] 1 | [45] 1.01 | [46] 0.995 | [47] 1.01 | [48] 1.01 | locus YJR066W, strain TOR1, active compounds read low 0.973 | [49] 1 | [50] 0.984 | [51] 1 | [52] 1 | [53] 0.992 | [54] 1 | [55] 1.01 | locus YLR113W, strain HOG1, active compounds read low 0.984 | [56] 1.01 | [57] 1 | [58] 1.01 | [59] 1 | [60] 0.989 | [61] 0.983 | [62] 1 | [63] 1 | [64] 1.01 | [65] 0.996 | [66] 0.98 | [67] 1.01 | [68] 0.992 | [69] 1 | [70] 1 | locus YNL183C, strain NPR1, active compounds read low 0.973 | [71] 1 | [72] 1.02 | [73] 1 | [74] 1.01 | [75] 1.01 | [76] 0.994 | [77] 0.998 | [78] 1.01 | [79] 1.01 | locus YOR231W, strain MKK1, active compounds read low 1.02 | [80] 0.995 | [81] 1.03 | [82] 1.02 | [83] 1.01 | [84] 1 | [85] 1.01 | [86] 0.996 | locus YPL256C, strain CLN2, active compounds read low 0.997

OC1CC2CCCC(C1)N2Cc1ccccc1 (configuration not stated)
inactive: [1] 1.01 | [2] 0.993 | [3] 1 | [4] 0.932 | [5] 0.989 | [6] 1 | [7] 0.987 | [8] 0.988 | [9] 1 | [10] 1.01 | [11] 0.998 | [12] 0.997 | [13] 1 | [14] 1 | [15] 0.992 | [16] 0.998 | [17] 1 | [18] 0.989 | [19] 0.974 | [20] 0.963 | locus YDR195W, strain ref2 0.913 | [21] 0.998 | [22] 1.01 | [23] 1 | [24] 0.901 | [25] 1 | [26] 1 | [27] 1 | [28] 1 | [29] 0.986 | [30] 0.982 | [31] 0.989 | [32] 1 | [33] 0.99 | [34] 0.997 | [35] 0.986 | [36] 0.977 | [37] 0.989 | [38] 0.953 | [39] 1 | [40] 1.01 | [41] 1.02 | [42] 1 | [43] 1 | [44] 0.993 | [45] 1 | [46] 1 | [47] 0.998 | [48] 1 | [49] 1 | [50] 1 | [51] 0.999 | [52] 0.986 | [53] 0.988 | [54] 1 | [55] 1 | [56] 1 | [57] 0.986 | [58] 0.956 | [59] 0.99 | [60] 0.995 | [61] 0.959 | [62] 1.01 | [63] 0.996 | [64] 1.02 | [65] 1 | [66] 0.988 | [67] 0.994 | [68] 0.978 | [69] 1 | [70] 1.01 | [71] 1 | [72] 0.981 | [73] 1 | [74] 0.999 | [75] 1.01 | [76] 0.995 | [77] 0.998 | [78] 1.01 | [79] 1 | [80] 0.99 | [81] 0.99 | [82] 0.955 | [83] 1 | [84] 1 | [85] 0.98 | [86] 1
